Compounds without any hit were thinned out: in the full panel of roughly 83,000, 20% have a hit.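 Results are percent growth after 48 hours of single-concentration exposure. 100 means growth as in untreated cells, lower positive values show inhibition; negative values down to -100 show cell death.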 A number with no mark means an inactive call. Active and inactive are the calls of the source. Rule for the calls: active = growth percent below 10; inactive = the rest.

This passage reports growth results from PubChem BioAssay (NCI).

Some test systems named below: SR leukemia; RPMI-8226 leukemia; OVCAR-8 ovarian; OVCAR-5 ovarian; OVCAR-4 ovarian; SK-OV-3 ovarian; IGROV1 ovarian; OVCAR-3 ovarian; HS 578T breast; NCI/ADR-RES ovarian; T-47D breast; BT-549 breast; MDA-MB-435 melanoma; SW-620 colon; MCF7 breast; HCT-116 colon; HCC-2998 colon; KM12 colon.
What all share (experiment): NCI-60 one-dose screen, 48 h (100 = growth as untreated, 0 = no growth, -100 = all killed)
Conditions in all cases: 10 µM unless noted

As to `CC(=O)Nc1ccc(/C=C/C(=O)c2ccccc2)cc1`, the growth with SR leukemia is 3.34% (active); with RPMI-8226 leukemia, -8.05% (active); with OVCAR-8 ovarian it was 98.4%; in the test on OVCAR-5 ovarian, 113%; with OVCAR-4 ovarian it was 106%; with SK-OV-3 ovarian, 101%. In addition, the growth with IGROV1 ovarian is 43%; in the test on OVCAR-3 ovarian, 57.6%; in the test with HS 578T breast, 81.7%; in the test on NCI/ADR-RES ovarian, 103%; with T-47D breast, 73.9%; in the test on BT-549 breast it was 86.2%. Further, the growth is 114% with MDA-MB-435 melanoma; 53.2% in the test with SW-620 colon; 56.4% in the test on MCF7 breast; 77% in the test with HCT-116 colon; 113% in the test on HCC-2998 colon; 46.6% in the test on KM12 colon.

Turning to `CCN1CCN(c2nc(NNC(=O)c3ccccc3)nc(N3CCN(C(c4ccccc4)c4ccccc4)CC3)n2)CC1`, the growth is -20.5% (active) in the test on SR leukemia; 42% in the test on RPMI-8226 leukemia; 74.3% with OVCAR-8 ovarian; 96.2% in the test on OVCAR-5 ovarian; 38.2% in the test on OVCAR-4 ovarian; 89.7% in the test on SK-OV-3 ovarian. Also, the growth in the test on IGROV1 ovarian was 53.1%; in the test with OVCAR-3 ovarian, 52.1%; with HS 578T breast, 79.2%; in the test on NCI/ADR-RES ovarian, 79%; in the test on T-47D breast, 40.7%; in the test on BT-549 breast it was 79.1%. Also, the growth in the test on MDA-MB-435 melanoma was 60.2%; in the test with SW-620 colon, 5.78% (active); in the test on MCF7 breast it was 28.9%; in the test on HCT-116 colon it was 20.2%; with HCC-2998 colon it was 31.7%; in the test with KM12 colon, 58.4%.

With `Cc1cc(C2=NNC(=O)Cc3cc4c(cc32)OCCO4)cc(C)c1N`, the growth with SR leukemia is 27.5%; in the test with RPMI-8226 leukemia, 52.8%; in the test on OVCAR-8 ovarian, 54.8%; in the test with OVCAR-5 ovarian it was 75.8%; in the test with OVCAR-4 ovarian, 56.8%; with SK-OV-3 ovarian it was 20.2%. Moreover, the growth with IGROV1 ovarian was 44.7%; in the test with OVCAR-3 ovarian it was -28.5% (active); with HS 578T breast, 24.9%; in the test on NCI/ADR-RES ovarian it was -4.6% (active); in the test with T-47D breast, 46.1%; in the test with BT-549 breast it was 30.7%. Also, the growth in the test on MDA-MB-435 melanoma was -12.6% (active); in the test on SW-620 colon, 26.5%; in the test with MCF7 breast, 16.7%; with HCT-116 colon it was 20.4%; in the test on HCC-2998 colon, 48.8%; with KM12 colon, 24%.

Take `O=C1c2ccccc2-c2ccccc2C1(Cl)Cl`: the growth in the test on SR leukemia is 16.7%; with RPMI-8226 leukemia, -10.8% (active); in the test with OVCAR-8 ovarian, -90.4% (active); in the test with OVCAR-5 ovarian, -73.7% (active); in the test on OVCAR-4 ovarian it was -98.6% (active); in the test with SK-OV-3 ovarian it was 94.5%. Further, the growth is -98.5% (active) with IGROV1 ovarian; -87.2% (active) in the test on OVCAR-3 ovarian; -7.35% (active) with HS 578T breast; -44.2% (active) with NCI/ADR-RES ovarian; -42.7% (active) with T-47D breast; -84% (active) with BT-549 breast. The growth with MDA-MB-435 melanoma is -90.1% (active); with SW-620 colon, -65.8% (active); with MCF7 breast, -88.7% (active); in the test on HCT-116 colon, -70.6% (active); in the test with HCC-2998 colon it was 89.6%; in the test on KM12 colon, -90.6% (active).

Regarding `COc1c2occc2c(OC)c2c(=O)c(-c3cc(-c4ccc(F)cc4)c(C#N)c(N)n3)c(C)oc12`, the growth in the test with SR leukemia was 15.5%; in the test on RPMI-8226 leukemia, 27.3%; in the test with OVCAR-8 ovarian it was 49.1%; with OVCAR-5 ovarian it was 91.9%; in the test on OVCAR-4 ovarian, 19.4%; in the test with SK-OV-3 ovarian it was 56.5%. Also, the growth in the test with IGROV1 ovarian was 21.3%; in the test on OVCAR-3 ovarian, 15.2%; with HS 578T breast, 43.7%; in the test on NCI/ADR-RES ovarian it was 68.2%; in the test with T-47D breast it was 30.7%; with BT-549 breast, 63.7%. The growth in the test with MDA-MB-435 melanoma was 63.1%; in the test on SW-620 colon it was 42.3%; in the test with MCF7 breast, 13.4%; in the test on HCT-116 colon, 9.9% (active); in the test with HCC-2998 colon, 69.3%; in the test on KM12 colon it was 46.2%.

In the case of `Cc1nc2cncc(C#Cc3cncc(C(=O)Nc4ccc(CN5CCN(C)CC5)c(C(F)(F)F)c4)c3)c2nc1C`, the growth was 19.7% in the test with SR leukemia; 8.79% (active) in the test with RPMI-8226 leukemia; 24.6% with OVCAR-8 ovarian; 10.5% with OVCAR-5 ovarian; 13.7% in the test on OVCAR-4 ovarian; -26.8% (active) in the test with SK-OV-3 ovarian. Moreover, the growth with IGROV1 ovarian was -5.34% (active); in the test on OVCAR-3 ovarian, 25.9%; in the test on HS 578T breast, -9.83% (active); in the test with NCI/ADR-RES ovarian it was 18.5%; in the test on T-47D breast, 26.6%; with BT-549 breast it was 37.6%. For the same compound, the growth was -1.99% (active) with MDA-MB-435 melanoma; 1.45% (active) with SW-620 colon; 19% in the test on MCF7 breast; 5.45% (active) in the test on HCT-116 colon; 30.7% with HCC-2998 colon; 3.08% (active) with KM12 colon.

`O=C(CN1CCN(c2cc3c(cc2F)c(=O)c(C(=O)N/N=C/c2ccccc2O)cn3C2CC2)CC1)N/N=C\c1ccccc1O`: the growth in the test on SR leukemia was 14.6%; in the test on RPMI-8226 leukemia, 25.4%; with OVCAR-8 ovarian it was 25.8%; with OVCAR-5 ovarian it was 39%; in the test with OVCAR-4 ovarian, 19.8%; in the test with SK-OV-3 ovarian, 34.5%. The growth in the test with IGROV1 ovarian is 21.5%; in the test with OVCAR-3 ovarian it was 30.7%; in the test with HS 578T breast, 57.4%; with NCI/ADR-RES ovarian, 23.6%; with T-47D breast it was 17.9%; in the test on BT-549 breast, 45.5%. Besides, the growth was 17.6% in the test on MDA-MB-435 melanoma; 36.6% in the test on SW-620 colon; 10% in the test with MCF7 breast; 15.6% in the test with HCT-116 colon; 39.5% in the test on HCC-2998 colon; 18.3% with KM12 colon.

Turning to `C=C[C@@H]1C[C@@H]2Cc3ccccc3N1O2`, the growth in the test on SR leukemia is 97.1%; in the test on RPMI-8226 leukemia it was 85.5%; in the test on OVCAR-8 ovarian, 106%; with OVCAR-5 ovarian, 97.4%; in the test with OVCAR-4 ovarian, 112%; in the test with SK-OV-3 ovarian it was 114%. In addition, the growth is 121% with IGROV1 ovarian; 121% in the test on OVCAR-3 ovarian; 100% with HS 578T breast; 106% with NCI/ADR-RES ovarian; 110% with T-47D breast; 114% in the test with BT-549 breast. Also, the growth is 100% in the test with MDA-MB-435 melanoma; 102% with SW-620 colon; 111% in the test on MCF7 breast; 101% in the test on HCT-116 colon; 114% in the test on HCC-2998 colon; 110% in the test on KM12 colon.
